The record followed here is PubChem BioAssay (NCI).

Common to all, as to assay: NCI-60 one-dose screen, 48 h (100 = growth as untreated, 0 = no growth, -100 = all killed)
Common to all, as to settings: 10 µM unless noted

Assay [1] relates to NCI-H23 lung.
In assay [2] the test system is NCI-H226 lung.
Assay [3] has as its system NCI-H322M lung.
Assay [4] deals with HOP-62 NSCLC.
In assay [5] the test system is NCI-H460 lung.
The test system of assay [6] is HOP-92 NSCLC.
Assay [7] deals with NCI-H522 lung.
The subject of assay [8] is A549/ATCC NSCLC.
Assay [9] deals with 786-0 renal.
In assay [10] the test system is COLO 205 colon.
Assay [11] deals with DU-145 prostate.
For assay [12], the system named is K-562 leukemia.
Assay [13] relates to MALME-3M melanoma.
Assay [14] deals with MDA-MB-231 breast.
For assay [15], the system named is RXF 393 renal.
The test system of assay [16] is SF-268 CNS.
Assay [17] concerns SF-295 CNS.
Assay [18] has as its system SF-539 CNS.
The subject of assay [19] is UACC-257 melanoma.
Assay [20] relates to M14 melanoma.

SMILES strings stand for the structures. Compounds without any hit were thinned out: in the full panel of roughly 83,000, 20% have a hit.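 96-well plates, one dose, 48 hours. Percent growth reported; active if below 10.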 Values without a mark were called inactive. The source made the active and inactive calls.

On to `CCCCCN(CCCCC)CC(O)c1c(Cl)ccc2ccccc12` (stereo not given), for which the growth is 54.1% in [1]; 70.4% in assay [2]; 71.2% in [3]; 80.5% in assay [4]; 66.5% in [5]; 68.1% in [6]. For the same compound, the growth in [7] was 79%; in [8], 67.6%; in [9], 71.7%; in assay [10], 72.9%; in assay [11], 69.4%; in [12] it was 61.7%. Moreover, the growth is 94.7% in assay [13]; 39.7% in assay [14]; 63.1% in assay [15]; 84.7% in assay [16]; 71.7% in [17]; 64.2% in [18]. In addition, the growth in assay [19] was 83.1%; in [20] it was 72.2%.
Consider `COc1cc(/C=C2\CN(S(=O)(=O)c3ccc(C)cc3)C/C(=C\c3cc(CN4CCCC4)c(O)c(OC)c3)C2=O)cc(CN2CCCC2)c1O`, for which the growth in assay [1] was -53.5% (active); in assay [2], 31.9%; in assay [3], 10.8%; in assay [4], 4.13% (active); in assay [5], -67.4% (active); in assay [6] it was -16.7% (active). In addition, the growth in [7] was -36.2% (active); in [8], 21.2%; in assay [9], -74.7% (active); in [10], -49.4% (active); in assay [11], -12.5% (active); in [12], 1.26% (active). Further, the growth in assay [13] is -81.5% (active); in [14] it was -20.3% (active); in [15], -87.8% (active); in assay [16], 1.82% (active); in assay [17], -40.3% (active); in assay [18], -55.6% (active). The growth was 57.7% in [19] and -66.4% (active) in assay [20].
Consider `c1ccc2c(-c3cnn4cc(-c5ccc(N6CCNCC6)cc5)cnc34)ccnc2c1`, for which the growth in assay [1] is -13.7% (active); in assay [2], -54.8% (active); in assay [3] it was -55.5% (active); in [4] it was -85.7% (active); in assay [5] it was -70% (active); in assay [6] it was -59.2% (active). Also, the growth in [7] is -50% (active); in [8], -65.4% (active); in [9], -91.9% (active); in [10] it was -58% (active); in assay [11] it was -83.4% (active); in assay [12], -23.6% (active). Also, the growth in assay [13] is -89.5% (active); in assay [14], -67.8% (active); in [15], -77.5% (active); in [16], -62.3% (active); in assay [17], -93.5% (active); in assay [18], -95.4% (active). Besides, the values for the growth in [19] and in [20] were -72.1% (active) and -81.9% (active), respectively.
For `O=C(Nc1cccc2c1C(=O)c1cccc(NC(=O)c3ccc(C(=O)Nc4cccc5c4C(=O)c4cccc(NC(=O)c6ccccc6)c4C5=O)cc3)c1C2=O)c1ccccc1`, the growth in assay [1] is 98%; in [2], 74.1%; in [3], 98.8%; in [4], 103%; in assay [5] it was 111%; in [6], 58.4%. Besides, the growth is 84.7% in [7]; 99.6% in [8]; 109% in assay [9]; 111% in assay [10]; 115% in assay [11]; 93.5% in assay [12]. Also, the growth in assay [13] is 101%; in assay [14] it was 90.4%; in [15] it was 103%; in [16] it was 109%; in assay [17] it was 108%; in [18], 104%. Also, the growth was 95.1% in [19] and 113% in [20].
In the case of `CCCc1cc(CCC)n2nc(N)nc2n1`, the growth in assay [1] was 103%; in assay [2] it was 94.8%; in [3] it was 97.9%; in assay [4], 97.5%; in assay [5], 110%; in [6], 106%. Besides, the growth in [7] is 109%; in assay [8], 112%; in [9], 97.1%; in assay [10] it was 103%; in assay [11], 117%; in assay [12], 121%. For the same compound, the growth in assay [13] is 116%; in assay [14], 125%; in [15], 102%; in [16], 110%; in assay [17] it was 96.4%; in [18], 112%. In addition, the growth in assay [19] is 118%; in [20] it was 111%.
On to `COc1cc(-c2c(-c3ccccc3)c[nH]c2C(=O)NCCCO)c(OC)c2c1OCO2`, for which the growth in [1] was 96.3%; in assay [2], 95%; in assay [3], 95.9%; in [4], 98.2%; in assay [5] it was 110%; in assay [6], 97%. Further, the growth in assay [7] was 93.9%; in assay [8], 103%; in assay [9] it was 102%; in assay [10], 114%; in [11], 111%; in [12], 86.5%. Besides, the growth was 108% in [13]; 88.8% in assay [14]; 93.5% in assay [15]; 99.4% in assay [16]; 101% in assay [17]; 104% in [18]. For the same compound, the growth in [19] was 106%; in assay [20], 105%.
On to `Cc1cccc(C)c1NC(=O)Nc1ccccc1`, for which the growth was 88.4% in assay [1]; 107% in [2]; 80.3% in assay [3]; 95.8% in assay [4]; 44% in assay [5]; 128% in assay [6]. Also, the growth in [7] is 49.4%; in assay [8], 86.8%; in [9] it was 110%; in assay [10] it was 102%; in assay [11], 9.29% (active); in assay [12], 102%. For the same compound, the growth was 98.4% in [13]; 96.9% in assay [14]; 87.3% in [15]; 96.1% in assay [16]; 66.7% in [17]; 108% in assay [18]. Further, the growth was 98.2% in assay [19] and 109% in assay [20].
As for `COc1cc(NC(=O)c2cncnc2Nc2ccc3c(ccn3Cc3cccc(F)c3)c2)cc(OC)c1`, the growth in [1] is 79.1%; in assay [2] it was 80.3%; in [3] it was 84.1%; in [4], 52.7%; in [5] it was 45.9%; in [6], 83.4%. The growth in assay [7] was 44.3%; in assay [8], 40.4%; in assay [9] it was 81.1%; in assay [10], 61.3%; in assay [11], 79.9%; in [12], 15.4%. The growth is 71.6% in [13]; 57.4% in [14]; 62.5% in assay [15]; 68.9% in assay [16]; 50.4% in [17]; 44.4% in assay [18]. The growth in assay [19] was 72.7%; in assay [20], 47.2%.
